# The source made the active and inactive calls.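 The calls were made as follows: active = blocks over 70% of labeled estradiol binding at 10 µM, or over a set limit at 100 nM; inactive = the rest.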
# Biological target: Estrogen receptor beta (Homo sapiens) (UniProt Q92731)
# Assay: displacement of fluorescent estrogen from ERbeta – cell-based, Cos7 ERbeta-GFP, flow cytometry, primary screen (AID 1210);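 also: 0% = DMSO vehicle wells and 100% = complete loss of labeled estradiol signal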
# Details: fluorescent estrogen binding, stronger effect = higher value
# [1] = ligand binding inhibition, at 0.1 µM
# Estrogen receptor beta (Homo sapiens), sequence (Q92731 whole entry, looked up): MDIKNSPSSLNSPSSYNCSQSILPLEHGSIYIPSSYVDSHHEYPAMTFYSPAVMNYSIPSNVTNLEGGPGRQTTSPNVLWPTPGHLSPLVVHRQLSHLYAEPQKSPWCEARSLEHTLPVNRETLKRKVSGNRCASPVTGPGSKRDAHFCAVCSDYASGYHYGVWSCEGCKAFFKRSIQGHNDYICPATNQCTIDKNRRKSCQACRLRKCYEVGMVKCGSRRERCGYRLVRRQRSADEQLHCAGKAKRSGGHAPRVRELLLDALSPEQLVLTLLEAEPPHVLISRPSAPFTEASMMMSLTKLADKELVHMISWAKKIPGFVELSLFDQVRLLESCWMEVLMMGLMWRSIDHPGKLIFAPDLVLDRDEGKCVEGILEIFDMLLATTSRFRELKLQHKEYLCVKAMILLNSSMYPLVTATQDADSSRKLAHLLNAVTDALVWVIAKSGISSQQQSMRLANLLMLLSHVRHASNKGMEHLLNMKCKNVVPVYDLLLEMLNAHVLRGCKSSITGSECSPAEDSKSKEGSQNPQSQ
Compound,inhibition (at 10 µM),inhibition [1] [%]
COCCCn1c(Cc2csc(Nc3cccc(Cl)c3)n2)nnc1SCC(=O)OC1CCCCC1,11% (inactive),29
O=C1CC(=O)N2N=C(c3ccc([N+](=O)[O-])cc3)SC2=N1,45% (inactive),19
COc1ccc(-c2nnc(SCC(=O)/C(C#N)=C(\C)N)o2)cc1,36% (inactive),13
Clc1ccc(Sc2cc(N3CCOCC3)nc(-c3ccccc3)n2)cc1,36% (inactive),18
CC(Cc1ccc(O)c(O)c1)C(C)Cc1ccc(O)c(O)c1 (stereo not given),65% (inactive),18
COc1ccc2cc3c(N)nn(C(=O)Cc4ccc(Cl)cc4)c3nc2c1,37% (inactive),12
NC(=O)c1cccc2c1C(=O)N(C1CCCCC1)C2,3% (inactive),4
CCOC(=O)N1CCN(c2ccc(O)cc2)CC1,45% (inactive),34
Cc1ccc(/C=c2\sc3nc(-c4ccco4)nn3c2=O)o1,61% (inactive),27
CCSc1nnc(NC(=O)C2Cc3ccccc3CN2C(=O)c2ccco2)s1 (stereo not given),45% (inactive),34
Cn1nnnc1SCC(=O)Nc1nc(-c2ccccc2)c(-c2ccccc2)o1,39% (inactive),32
Oc1ccc(-c2cn3cc(C(F)(F)F)ccc3n2)cc1,41% (inactive),10
COc1ccc(OC)c(/C=N/c2oc(-c3ccco3)c(-c3ccco3)c2C#N)c1,31% (inactive),31
Clc1ccc2nc(-c3ccccn3)c(Nc3ccc4c(c3)OCO4)n2c1,60% (inactive),2
O=C(Nc1ccc2oc(-c3ccc4ccccc4c3)nc2c1)c1cccs1,42% (inactive),36
COc1cc(/C=C2\OC(=O)c3c(OC)cccc32)ccc1O,55% (inactive),28
O=C(c1cccc(F)c1)N1CCN(C(=O)c2cc3ncc(Br)cn3n2)CC1,26% (inactive),38
COc1ccc(NC(=O)c2ccco2)cc1N,69% (inactive),17
CC(=O)c1ccc(NC(=S)N2CCCC(CO)C2)cc1 (stereo not given),49% (inactive),13
CCOc1cc(C2CC(=O)c3c(ccc4ccccc34)N2)ccc1O (stereo not given),19% (inactive),8

Compound,inhibition (at 10 µM),inhibition [1] [%]
O=c1cc(O)c2c(=O)n(-c3ccccc3)c3c(c2o1)CCCCCC3,59% (inactive),2
Cc1ccc(Oc2cc(N3CCOCC3)nc(-c3ccccc3)n2)cc1,35% (inactive),15
CC(=O)c1cccc(NC(=O)Cc2cccs2)c1,11% (inactive),23
COc1ccc(C(=O)N/N=C(\C)c2ccc3c(c2)C2C=CCC2C(c2ccccc2)N3)cc1 (stereo not given),67% (active),66
COC(=O)C1=C(O)/C(=C\c2ccc(CNC(=O)C(=O)Nc3ccc(C)c(C)c3)o2)N=C1C,42% (inactive),20
O=C(Cc1cccs1)Nc1nnc(Cc2ccccc2)s1,18% (inactive),29
Cc1cc(=O)oc2c(CN3CCC(C)CC3)c(O)c(Cl)cc12,20% (inactive),11
O=C(Nc1ccc2oc(-c3ccccc3F)nc2c1)c1cncc(Br)c1,63% (inactive),25
CCn1c2ccccc2c2cc(NC(=O)CSc3nnc(-c4ccc(OC)cc4)n3N)ccc21,57% (inactive),24
COc1cccc(C(=O)NC2CCN(C(=O)N3c4ccccc4Sc4ccccc43)CC2)c1,43% (inactive),17
c1coc(-c2nnc3sc(Cc4cccs4)nn23)c1,5% (inactive),53
COc1cccc2cc3c(=O)n(-c4ccccc4)nc-3oc12,70% (inactive),12
Cc1occc1C(=O)NCc1cccc(CNC(=O)c2ccoc2C)c1,2% (inactive),10
CCCC1=NN2C(=N)/C(=C\c3ccc(SCc4ccco4)o3)C(=O)N=C2S1,13% (inactive),17
O=c1nc2s/c(=C\c3ccco3)c(=O)n2nc1Cc1ccc(F)cc1,16% (inactive),35
Oc1ccccc1-c1nnc(SCCN2CCOCC2)n1Cc1ccccc1,32% (inactive),41
COC(=O)c1ccc2c(=O)n(CC3CCCO3)c(SCC(=O)Nc3ccccc3Cl)nc2c1 (stereo not given),65% (inactive),4
CCO/C([O-])=N/c1c[n+](N2CCOCC2)no1,21% (inactive),44
Cc1cnc(C(=O)OCC(=O)c2csc(N3CCCCC3)n2)cn1,47% (inactive),23
COC(=O)c1ccccc1NC(=O)c1noc2c1CCC2,38% (inactive),26

# Source: PubChem BioAssay AID1210 (NMMLSC, 2008)
